# Results taken from PubChem BioAssay (NCI).
# This is part of a sample that, as a whole, favours compounds with a hit. Of some 83,000 tested, about 20% had one in any assay.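 Plates (96-well) were seeded with cells, treated with compound at one concentration, and incubated for 48 hours before percent growth was determined.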 Calls of active or inactive are those of the source. How the source made its calls: active means growth percent below 10; inactive means the rest.
# Tested on: COLO 205 colon
# Assay: NCI-60 one-dose screen, 48 h (100 = growth as untreated, 0 = no growth, -100 = all killed)
# Conditions: 10 µM unless noted
row,Structure (SMILES),growth
1,O=C1Nc2ccccc2/C1=C/c1cccn1CCCCCCn1c2ccccc2c(=O)c2ccccc21,50.5% (inactive)
2,O=C(Nc1ccccc1CNc1nc(Nc2ccc(OCCN3CCCC3)cc2)ncc1Cl)NC1CCCCC1,89.3% (inactive)
3,CSc1nc(CC(C)C)c(C#N)c(=O)n1C,43.3% (inactive)
4,CS(=O)(=O)Nc1cc(-c2ccc3ncnc(Nc4cccc(Cl)c4)c3c2)cnc1Cl,-49.4% (active)
5,N#Cc1c(-c2ccc(Cl)cc2)nc(NN=Cc2cccc(Cl)c2)nc1N1CCOCC1,61% (inactive)
6,CNC1=C([N+](=O)[O-])C(c2ccc(OC)cc2)C(C#N)=C(c2ccc[nH]2)O1 (stereo unspecified),107% (inactive)
